Assay results: PubChem BioAssay (NCI)
About 79,000 compounds went through this panel and 15% of them were active in at least one assay; those are over-represented in the sample as a whole. A number with no mark means an inactive call. Calls of active or inactive are those of the source. Rule as the data show it: active = growth inhibition above about 70%; inactive = the rest.

Assay: NCI Yeast Anticancer Drug Screen. Data for the rad50 strain (AID 155);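 also: 0% = growth of vehicle-only cultures of the same strain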
Conditions: S. cerevisiae rad50 strain growth inhibition; at 50.0 µM; active compounds read high
Outline: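 Genetically altered yeast (DNA repair pathway); compound treatment; growth inhibition vs vehicle ctrl.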

**Q.** Which growth inhibition does the source give for `CCOC(=O)NC(Nc1cccc(F)c1)(C(F)(F)F)C(F)(F)F` here?
**A.** 16.8%

**Q.** Which growth inhibition does the source give for `N#C/C(=C\c1ccccc1[N+](=O)[O-])C(=O)O` here?
**A.** 36.5%

**Q.** For `Cc1cc(C)c(NS(=O)(=O)c2ccc(Cl)cc2)cc1C`, which growth inhibition is on record?
**A.** 94.5% (active)

**Q.** Which growth inhibition does the source give for `O=C1c2cc3ccccc3cc2NC(O)c2cccn21` (centres undefined) here?
**A.** 9.4%

**Q.** Which growth inhibition does the source give for `C/C=C(\CC)C(C#N)(CCC)C(=O)OCC` (centres undefined) here?
**A.** -10.2%

**Q.** For `CCN(CC)CC(C)(C)C(=O)/C=C/c1ccc(OC)cc1`, which growth inhibition is on record?
**A.** -3.7%

**Q.** With `CC1(C)Nc2cc3c(cc2-n2cccc21)oc1ccccc13` as the compound, how does the growth inhibition read?
**A.** 17.3%

**Q.** For `C=CCOc1cc(=O)[nH]c2ccccc12`, which growth inhibition is on record?
**A.** -14.1%

**Q.** With `c1ccc2oc(-c3ccc4c(c3)OCO4)nc2c1` as the compound, how does the growth inhibition read?
**A.** 14.8%

**Q.** For `CC1(C)OC[C@@H](O)[C@H](C#N)CO1`, which growth inhibition is on record?
**A.** 17.6%

**Q.** Which growth inhibition does the source give for `O=c1ccn(C2OC(C(O)CO)C(O)C2O)c(=O)[nH]1` (centres undefined) here?
**A.** -4.95%

**Q.** With `Brc1ccccc1N=Nc1ccccc1Br` as the compound, how does the growth inhibition read?
**A.** -13.6%

**Q.** With `CC(=O)c1cccc(NC(=O)Nc2cccc3ccccc23)c1` as the compound, how does the growth inhibition read?
**A.** 0.45%

**Q.** Which growth inhibition does the source give for `CNc1n[nH]c(-c2ccccc2)n1` here?
**A.** 4.85%

**Q.** For `COc1ccc(OC)c(NC(=O)OCc2ccc3c(c2)OCO3)c1`, which growth inhibition is on record?
**A.** 1.25%

**Q.** For `NC(N)=NC(N)=Nc1cnccn1`, which growth inhibition is on record?
**A.** 13.7%

**Q.** Which growth inhibition does the source give for `CC1(C)OC2COC(CNCC3OCC4OC(C)(C)OC34)C2O1` (centres undefined) here?
**A.** 3%

**Q.** With `CCOC(=O)C(Nc1cccc2ccccc12)C(=O)OCC` as the compound, how does the growth inhibition read?
**A.** 0.5%

**Q.** Which growth inhibition does the source give for `CCCCN(CCCC)C(=O)C(=O)C(C)C(=O)CC` (centres undefined) here?
**A.** -3.6%
